# Measured values from PubChem BioAssay AID1745849 (National Center for Advancing Translational Sciences (NCATS), 2022).
# The whole screen tested about 2,100 compounds, of which about 320 (15%) were called active. Not shown: some 52% with an inconclusive outcome. The call rests on the fitted dose curve; in most records, active means well fitted cell-killing curve with a large enough effect; inconclusive means small, poorly fitted or top-dose-only effect, or effect the other way; inactive means flat fitted curve, though single readings scatter. The list shows a part of the results. Entries that show only a call come without a potency.
# Experiment: Viability Counterscreen for CMV-Luciferase Assay of Inhibitors of ATXN expression; further: nearly all actives have a fitted effect of over 55% in size
# Conditions: HEK-293 CMV-luciferase cells viability, protease fluorescence, 24 h
# How it was run: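 In the same wells, a multiplexed format measured viability and then the CMV-luciferase signal in HEK-293 cells following 24 hr compound exposure at several concentrations. The viability substrate was Gly-Phe-AFC at 25 uM final.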
# Potency means the concentration at half of the fitted maximal effect.
row,Structure (SMILES),Potency
1,CCCC(=O)N1CCCC(c2cc(C(=O)Nc3ccccc3)no2)C1 (stereo not given),inactive
2,COc1cc2cc(C(=O)NC(C)c3cccc4ccccc34)c(N)nc2cc1OC (stereo not given),inactive
3,O=C(CC1Sc2ccccc2NC1=O)NNc1cccc(Cl)c1Cl (stereo not given),inactive
4,COC(=O)c1c(NC(=O)/C=C/C(=O)O)sc(C)c1-c1ccc(C(C)C)cc1,20 µM (active)
5,OCCN(Cc1ccccc1)CC(O)COc1ccc(-c2ccccc2)cc1 (stereo not given),inactive
6,CC(Oc1ccc(F)cc1)C(=O)Nc1nc(-c2ccccn2)cs1 (stereo not given),7.94 µM (active)
7,O=C(N/N=C/c1cc(Br)cc(Br)c1O)c1cccc(N2CCCC2=O)c1,inactive
8,CCOC(=O)c1ccc(NC(=O)c2nc[nH]c2C(=O)N[C@H](C)c2ccccc2)cc1,inactive
9,NS(=O)(=O)c1ccc(N2N=C(c3ccccc3)CC2c2cccc(Cl)c2)cc1 (stereo not given),inactive
10,COC(=O)C(Cc1ccc(O)cc1)NC(=O)C(C)Oc1ccccc1 (stereo not given),inactive
11,CCNc1ccc(Br)cc(C(=O)/C=C/c2ccccc2Cl)c1=O,inactive
12,CCCCC(=O)NNC(=S)NC(=O)c1ccc(C)cc1,inactive
13,CCn1c(C)cc(C(=O)CN2C(=O)c3ccccc3S2(=O)=O)c1C,inactive
14,O=c1cc(-c2ccncc2)oc2c1ccc1ccccc12,inactive
15,CC1CCN(Cc2c(C(=O)N/N=C/c3cc(Cl)ccc3O)nnn2-c2nonc2N)CC1,inactive
16,Cc1ccc(C)c(N2CCN(C(=O)CCCCCn3c(=S)[nH]c4ccc(N5CCOCC5)cc4c3=O)CC2)c1,inactive
17,CCc1ccc(-c2nc(CS(=O)CC(=O)NCc3ccco3)c(C)o2)cc1 (stereo not given),inactive
18,COc1ccccc1-c1cc2nc(-c3ccccc3)cc(N3CCN(C(=O)c4ccoc4)CC3)n2n1,10 µM (active)
19,COC(=O)C1=C(C)N(c2ccc(Cl)c(Cl)c2)C(=O)C1,inactive
20,COc1ccc(-c2csc(N(CCCN3CCOCC3)C(=O)c3ccco3)n2)cc1,inactive
21,CCOC(=O)c1sc2nc(CSc3ccccc3)nc(NCCN(C)C)c2c1C,inactive
22,Clc1ccccc1C(c1ccccc1)(c1ccccc1)n1ccnc1,inactive
23,O=C1c2cccc3cc([N+](=O)[O-])cc(c23)C(=O)N1CCN1CCCC1,1.58 µM (active)
24,Cc1nc(N=C(N)N)nc2c(C)cccc12,8.91 µM (active)
25,CCN(CC)CCNC1=NCCn2c1cc1cc(OC)ccc12,inactive

row,Structure (SMILES),Potency
1,CC(C)C(=O)Nc1ccc(C(=O)N/N=C/c2cc(Br)cc(Br)c2O)cc1,inactive
2,CCCCn1c(/C=N/Nc2nc3ccccc3[nH]2)nc2ccccc21,inactive
3,O=C1C=C(NCCc2cc(Br)c(O)c(Br)c2)C(=O)c2ncccc21,8.91 µM (active)
4,COc1cc(Br)cc(/C=N/NC(=O)Cc2ccccc2)c1O,inactive
5,COC(=O)c1c(NC(=O)c2ccc([N+](=O)[O-])o2)sc2c1CCN(C(C)C)C2,15.8 µM (active)
6,O=C(N/N=C/c1cc([N+](=O)[O-])ccc1O)c1cc(-c2ccccc2)nc2ccccc12,2.51 µM (active)
7,O=C(N/N=C/c1cc([N+](=O)[O-])ccc1O)c1cccc2cc[nH]c12,7.94 µM (active)
8,CN1OC[C@@H]2CN[C@H](c3ccc(-c4cc5ccccc5o4)cc3)C[C@@H]21,inactive
9,CC(SC(C)C(=O)NN=Cc1cccc(Cl)c1)C(=O)NN=Cc1cccc(Cl)c1 (stereo not given),inactive
10,O=C1/C(=C/c2ccncc2)CCC/C1=C\c1ccncc1,5.62 µM (active)
11,CC(C)(O)C#Cc1ccc([C@@H]2C[C@H]3CN(c4ccccc4)C(=O)[C@]34CCCN24)s1,11.2 µM (active)
12,Cc1cc(C)n(CCC(=O)N/N=C/c2ccc(O)cc2O)n1,inactive
13,CCCC(=O)Nc1c(C(=O)OCC)[nH]c2ccccc12,inactive
14,CCc1nc2ccc(C(=O)N(C)Cc3ccccc3)cn2c1N(C)Cc1ccc(OC)cc1,inactive
15,O=C(Nc1cccc2cccnc12)c1csc(COCCO)n1,inactive
16,NC1=NC[C@H](Cc2ccccc2)N1CCCCC1CCCCC1,inactive
17,CCCc1cc(C(=O)Nc2ccc(C(=O)c3ccc(C)cc3)cc2)n(C)n1,inactive
18,C[C@@H]1CC=C[C@@H]2[C@H]1C(=O)N(Cc1ccccc1)[C@H]2c1ccccc1Br,inactive
19,COC1=C(C)C(O)=C(C(=O)/C=C/c2ccccc2)C(=O)C1(C)C,inactive
20,CC(=O)NC(c1cccc([N+](=O)[O-])c1)c1ccc2cccnc2c1O (stereo not given),1.58 µM (active)
21,CC(C)CC(N)c1csc(NC(=O)Nc2ccccc2C(C)(C)C)n1 (stereo not given),inactive
22,COc1cc2ccnc(Cc3cccc(OC)c3OC)c2cc1OC,inactive
23,COc1ccc(C)cc1NC(=O)COC(=O)c1c(C)nn(-c2ccccc2)c1C,inactive
24,CCN1c2ccccc2NC2N=C(OC)C(c3ccccc3)C21 (stereo not given),12.6 µM (active)
25,O=C(CCc1ccccc1)NNC(=O)c1cc(Cl)ccc1O,inactive

row,Structure (SMILES),Potency
1,O=C(NC(c1ccccc1)c1ccc2ccccc2n1)C1CCN(CCOc2ccc(Cl)cc2Cl)CC1 (stereo not given),17.8 µM (active)
2,CCCCC/C=C/C1=CC(=O)C[C@H](c2ccc(OC)c(OC)c2)C1,inactive
3,O=C(Nc1cnn(C23CC4CC(CC(C4)C2)C3)c1)c1cnn2c(C(F)(F)F)cc(-c3ccco3)nc12,12.6 µM (active)
4,CS(=O)(=O)N(CC(O)CON=C1c2ccccc2-c2ccccc21)c1ccc(F)cc1 (stereo not given),inactive
5,Cc1cc(C)c(CSc2ncc(-c3ccc([N+](=O)[O-])cc3)[nH]2)c(C)c1,inactive
6,Cc1ccc(/C=C2\SC(=S)N(CCCC(=O)Nc3cc(C)on3)C2=O)cc1,inactive
7,O=C(CNS(=O)(=O)c1ccc([N+](=O)[O-])cc1)N/N=C/c1ccc(O)cc1O,inactive
8,O=C(C(Br)=Cc1ccccc1)c1ccccc1,7.94 µM (active)
9,Cc1csc(NC(=O)COCC(=O)O)c1-c1nc2ccccc2s1,inactive
10,Cc1cccc(N2CCN(C(=O)CNC(=O)Cc3ccccc3)CC2)c1C,inactive
11,CC(C)(C)S(=O)(=O)/C(C#N)=N/Nc1ccc(Cl)cc1,25.1 µM (active)
12,O=C(Nc1cccc2ccccc12)OC1C=CS(=O)(=O)C1 (stereo not given),inactive
13,CC(O)(c1ccccc1)c1nc(-c2ccncc2)cs1 (stereo not given),inactive
14,COc1ccc(O)c(/C=N/NC(=O)CCC(=O)Nc2cccc(C)c2)c1,inactive
15,COc1ccc(C(=O)N/N=C/c2ccc(N(C)c3ccccc3)cc2)cc1,inactive
16,COc1cnc(-c2ccccn2)nc1NC(C)C,6.31 µM (active)
17,Cc1ccc(C)c(CN2CCC(CNC(=O)Nc3ccc(C)c(C)c3)CC2)c1,inactive
18,CCN(CC)CCCNc1nc2ccccc2c2nc(-c3ccncc3)nn12,15.8 µM (active)
19,COc1ccc(C(=O)c2c(C)c3ccccc3n2CC(O)CNC(C)C)cc1 (stereo not given),17.8 µM (active)
20,Cc1nn(-c2ccccc2)c2nc(-c3cccs3)cc(C(=O)NN)c12,inactive
21,O=c1c2ccc(Cl)cc2nc(-c2cccc(C(F)(F)F)c2)n1O,10 µM (active)
22,COc1ccc(OCCNC(=O)C2(C)CCN2Cc2ccc3ccccc3c2)cc1 (stereo not given),inactive
23,c1cnc2c(c1)ccc1cccnc12,5.01 µM (active)
24,CC(C)CC(=O)NC(=S)NNC(=O)c1ccc(NC(=O)C2CCCCC2)cc1,inactive
25,Cc1ccc2c(Cl)cc(Cl)c(OCC(=O)Nc3cc(S(=O)(=O)N(C)C)ccc3C)c2n1,inactive

row,Structure (SMILES),Potency
1,CN(C)CCNc1cccc2sc3ccc(O)cc3c(=O)c12,12.6 µM (active)
2,O=C(/C=C/c1ccccc1)NC(=S)NNC(=O)c1cnccn1,10 µM (active)
3,CCn1cc(C(=O)NCc2cccc(F)c2)c(=O)c2cc(F)c(N3CCN(C(=O)c4ccco4)CC3)cc21,22.4 µM (active)
4,Cc1ccc(S(=O)(=O)/C(=C/Cl)NC(=O)c2ccccc2)cc1,17.8 µM (active)
5,O=C(NCC1CCCO1)c1cccc(Oc2ccc([N+](=O)[O-])cc2Cl)c1 (stereo not given),inactive
6,CCCC(=O)OC/C(O)=C(\C#N)c1nc2ccccc2[nH]1,inactive
7,COc1ccc2nc(NC(=O)C3CCN(S(=O)(=O)c4cccs4)CC3)sc2c1,inactive
8,O=C(CCCN1CCc2[nH]c3ccc(F)cc3c2C1)c1ccc(F)cc1,inactive
9,Cc1ccc(C)c(S(=O)(=O)N2CCN(c3ncnc4sccc34)CC2)c1,inactive
10,O=C(O)CSc1cc(NS(=O)(=O)c2ccc(Cl)cc2)c2ccccc2c1O,inactive
11,Cc1ccc2c(c1)-c1c(cnn1CC(=O)N1CCCN(Cc3ccccc3F)C1)CO2,inactive
12,Cc1nc(SC2CC(=O)N(c3ccccc3)C2=O)n[nH]1 (stereo not given),inactive
13,CN1CCN(c2nc(-c3ccccn3)nc3ccccc23)CC1,inactive
14,O=C(CCc1ccccc1)N/N=C/c1cc(Br)ccc1O,inactive
15,O=c1cc(-c2c(F)c(F)c(F)c(F)c2F)oc2ccccc12,inactive
16,O=C(CSC1=NNC(c2ccccn2)S1)Nc1ccc(C(F)(F)F)cc1 (stereo not given),14.1 µM (active)
17,CCCc1nc(C)cc(N2CCN(c3ccccc3)CC2)n1,inactive
18,CCOc1ccccc1NC(=O)CCCc1nc2ccccc2c(=O)[nH]1,inactive
19,COC(=O)COc1ccc(-c2nccc(-c3ccccn3)n2)cc1,inactive
20,CCN1CC2=C(OC(N)=C(C#N)C2c2cccs2)/C(=C\c2cccs2)C1 (stereo not given),inactive
21,CCOC(=O)c1c(NC(=O)CSc2nnnn2-c2ccccc2)sc2c1CC(C)(C)NC2(C)C,inactive
22,O[C@@H]1[C@@H](O)C=C2CCN3Cc4cc5c(cc4[C@H]1C23)OCO5 (stereo not given in full),6.31 µM (active)
23,COc1ccccc1-c1ccc2c(c1)C(C)(Cc1cccc(F)c1)C(=O)N2 (stereo not given),inactive
24,O=C(Cc1coc2cc3c(cc12)CCC3)OCC(=O)N1CCCC1=O,inactive
25,Cc1cc(=O)oc2c1c(C)nn2-c1cccc(Cl)c1,inactive
